Bioassay records from PubChem BioAssay.
HCV inhibitor: inhibitors of hepatitis C virus infection; Potency, µM (series often up to 41.8 µM), inactives show at the highest dose activity change, negative = inhibition, most hits filed as inhibitors; 340,000 tested, 3.4% active; AID 651820; Huh7.5.1 HCVcc-Cre infection, luciferase reporter, 44 h
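After 44 h co-culture of compound, cells and HCVcc-Cre (~0.5 moi), substrate is added for 15 min at room temperature and luciferase measured over 15 sec. Cells were seeded at 1,000/well and pre-cultured 4 h.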
AmpC detergent: AmpC beta-lactamase inhibition with detergent present; P00811; AmpC hydrolysis of nitrocefin, absorbance 480 nm, 0.01% Triton; Potency, µM (doses to about 114 µM), inactives show top-dose activity change, negative = inhibition, actives largely listed as inhibitors; 370,000 tested, 0.041% active; AID 485294;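 also: 0% = no-compound wells and -100% = no-enzyme wells; nearly all actives have a fitted effect of over 25% in size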
Target sequence (P00811 whole entry, looked up): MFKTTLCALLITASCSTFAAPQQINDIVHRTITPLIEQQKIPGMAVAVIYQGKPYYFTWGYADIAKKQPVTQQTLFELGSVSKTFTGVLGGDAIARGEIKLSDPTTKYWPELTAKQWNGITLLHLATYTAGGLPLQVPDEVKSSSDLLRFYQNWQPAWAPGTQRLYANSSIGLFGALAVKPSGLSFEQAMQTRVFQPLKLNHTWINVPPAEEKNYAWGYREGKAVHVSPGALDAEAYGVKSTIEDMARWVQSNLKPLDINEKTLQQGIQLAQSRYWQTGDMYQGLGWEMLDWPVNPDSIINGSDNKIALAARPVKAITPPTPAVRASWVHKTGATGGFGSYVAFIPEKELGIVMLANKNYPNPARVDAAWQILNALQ
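AmpC (5.3 nM in the dispensed reagent) in 20 mM phosphate pH 7.0 with 0.01% (detergent screen) or 0.0001% Triton X-100 was preincubated with compounds for 15 min at room temperature. Nitrocefin was then added from an 800 uM solution, and hydrolysis was followed at 480 nm.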
AmpC inh no detg: blocks E. coli AmpC beta-lactamase in detergent-free assay; AmpC nitrocefin hydrolysis, absorbance 480 nm, 0.0001% Triton; Potency, µM (titrated, usually from 57.1 µM), without a hit: at the highest dose activity change, negative = inhibition, usual class: inhibitors; P00811; AID 485341; 330,000 tested, 0.52% active;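 also: plate controls were no compound for no effect and no enzyme for full effect; nearly all actives have a fitted effect of over 20% in size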
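AmpC (5.3 nM in the dispensed reagent) in 20 mM phosphate pH 7.0 with 0.01% (detergent screen) or 0.0001% Triton X-100 was preincubated with compounds for 15 min at room temperature. Nitrocefin was then added from an 800 uM solution, and hydrolysis was followed at 480 nm.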
Pf growth 96h: P. falciparum growth inhibition at 96 hour, primary screen for plastid delayed-death inhibitors; P. falciparum luciferase reporter growth, 96 h; Potency, µM (highest dose often 28.7 µM), for inactives: top-dose activity change, negative = inhibition, hits mostly inhibitors; 320,000 tested, 6.9% active
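Parasite growth measured via integrated firefly luciferase reporter in P. falciparum. Infected erythrocytes at 2% hematocrit, 0.05% parasitemia final were treated 96 hours at 37 C under 5% CO2, and luminescence was read.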
AMA1-RON2 inh: disrupts binding of P. falciparum AMA1 to RON2; AlphaScreen AMA1-biotinylated RON2 peptide binding; Potency, µM (titrated, usually from 58.2 µM), for inactives: at the highest dose activity change, negative = inhibition, hits mostly inhibitors; 360,000 tested, 0.2% active; AID 720542;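 also: 0% = vehicle wells and -100% = peptide control; nearly all actives have a fitted effect of over 45% in size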
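AMA1 (3D7) with his tag at 25 nM final met compounds first, then biotinylated RON2 peptide at 25 nM; detection used donor plus acceptor beads, 10 µg/mL apiece, read by AlphaScreen after 30 min at room temperature.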
Pf growth 48h: inhibits P. falciparum growth in the first generation, 48 h | P. falciparum luciferase growth in erythrocytes, 48 h | 310,000 tested, 5.9% active | Potency, µM (top dose mostly 28.7 µM), without a hit: at the highest dose activity change, negative = inhibition, usual class: inhibitors | AID 504832
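Luciferase-expressing parasites in RBCs, 2% Hct / 0.1% parasitemia final; RPMI 1640 + 0.5% Albumax; 37 C, 5% CO2, one generation; luminescence read-out, lower signal = inhibition.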
Numbers without * were called inactive; [ ] = dose if it differs, or a comment. Rows were chosen to be rich in hits. Some 11% of all compounds tested hit in one or more screens of this group. Calls follow the shape of the dose curve; as a rule, active = well fitted curve in the direction sought with a large enough effect; inconclusive = small, poorly fitted or top-dose-only effect, or another doubt; inactive = no such curve, though single readings can be large; an effect the other way counts as inactive or inconclusive. Unless noted, % is scaled to controls: 0 for no effect and ±100 for the full control effect; potency is read from the fitted curve at half-maximal effect.

Results for Cc1nn(Cc2cccc(C(=O)Nc3ccn(Cc4c(F)c(F)cc(F)c4F)n3)c2)c(C)c1[N+](=O)[O-] ?
HCV inhibitor: inconclusive; AmpC detergent: -14%; AmpC inh no detg: -34%; Pf growth 96h: 13µM*; AMA1-RON2 inh: -15%

What do the screens show for `CCOC(=O)c1cnc(N2CCN(c3cccc(C)c3C)CC2)c2ccccc12`?
AmpC detergent: 13%

Results for Cc1nc2sc3c(c2c(=O)o1)CCC3 ?
HCV inhibitor: 16%; AmpC detergent: -3%; AmpC inh no detg: -33%; Pf growth 96h: inconclusive; AMA1-RON2 inh: 5%; Pf growth 48h: 45%

Results for CCCSc1ccc([C@@H]2[C@H]3C(=O)N(CC)C(=O)[C@H]3[C@]3(C(=O)OC)CCCCN23)cc1OC ?
HCV inhibitor: inconclusive; AmpC detergent: -15%; AmpC inh no detg: 155%; Pf growth 96h: 12µM*; AMA1-RON2 inh: -5%; Pf growth 48h: 10µM*

How did Cc1ccc2c(c1)c(C)c(C)n2CC(O)CN1CCOCC1 (stereo unspecified) do in these assays?
HCV inhibitor: -12%; AmpC detergent: 1%; AmpC inh no detg: 122%; Pf growth 96h: 36%; AMA1-RON2 inh: 27%; Pf growth 48h: 12µM*

What do the screens show for `CN1CCc2nc(SCC(=O)OC(C)(C)C)c(C#N)cc2C1`?
HCV inhibitor: 4µM*; AmpC detergent: inconclusive; AmpC inh no detg: 20%; Pf growth 96h: -33%; AMA1-RON2 inh: 4%; Pf growth 48h: 54%

Results for CCCCn1c(N)c(N(CC(C)C)C(=O)C2CCN(c3ncnc4sc(C)c(C)c34)CC2)c(=O)[nH]c1=O ?
HCV inhibitor: inconclusive; AmpC detergent: -15%; AmpC inh no detg: -9%; Pf growth 96h: 2.9µM*; AMA1-RON2 inh: -15%; Pf growth 48h: 5.2µM*

Results for O=C1CCSC2(C(=O)N(Cc3ccc(F)cc3)c3ccccc32)N1c1ccc(F)c(F)c1 (stereo unspecified) ?
AmpC detergent: 17%

What do the screens show for `CC(C)CCOc1ccc(Cn2c(=O)sc3ccccc32)cc1`?
AmpC detergent: 22%

What do the screens show for `Cc1nc(SCC(=O)Nc2ccc(Cl)cc2C(F)(F)F)[nH]c(=O)c1Cc1ccccc1`?
AmpC detergent: 23%

What do the screens show for `CCOc1ccccc1CNC(=O)Cn1nc(C)c2c(C)n(-c3ccc(C)cc3)nc2c1=O`?
HCV inhibitor: 2.8µM*; AmpC detergent: -1%; AmpC inh no detg: -1%; Pf growth 96h: inconclusive; AMA1-RON2 inh: -20%; Pf growth 48h: -18%

Results for O=C1COc2cc(S(=O)(=O)NCc3ccco3)c(Cl)cc2N1 ?
AmpC detergent: -12%; AmpC inh no detg: -51%; Pf growth 96h: -5%; Pf growth 48h: inconclusive

What do the screens show for `CN(C)c1ccc(CNC(=O)C2CCCN(S(=O)(=O)c3ccc4c(ccn4C)c3)C2)cc1` (stereo unspecified)?
AmpC detergent: 11%

What do the screens show for `COc1ccc(C(C)=O)cc1CC(C(=O)c1ccc(F)cc1)N(C)C` (stereo unspecified)?
HCV inhibitor: -12%; AmpC detergent: 5%; AmpC inh no detg: 19%; Pf growth 96h: 10µM*; AMA1-RON2 inh: -6%; Pf growth 48h: inconclusive

Results for Cn1c2ccccc2c2cnn(CC(=O)Nc3ccccc3C(F)(F)F)c(=O)c21 ?
AmpC detergent: 3%

What do the screens show for `CCCOc1ccc2nc(C)c(CCC)c(SC(=N)N)c2c1`?
HCV inhibitor: 12%; AmpC detergent: 8%; AmpC inh no detg: -6%; Pf growth 96h: 6.6µM*; AMA1-RON2 inh: -12%; Pf growth 48h: 1.2µM*

How did COc1cccc(O)c1CN1CCC(C(=O)Nc2ccc(Oc3cccnc3)cc2)CC1 do in these assays?
HCV inhibitor: inconclusive; AmpC detergent: 12%; AmpC inh no detg: 10%; Pf growth 96h: 11%; AMA1-RON2 inh: -12%; Pf growth 48h: inconclusive

How did CC(=O)c1ccc(N2CCN(C(=O)C3CCN(S(=O)(=O)c4cccc5nonc45)CC3)CC2)cc1 do in these assays?
AmpC detergent: 5%

What do the screens show for `C/C(=N\Nc1cc(N2CCCCC2)nc(C)n1)c1ccc(Br)cc1`?
HCV inhibitor: 11µM*; AmpC detergent: 7%; AmpC inh no detg: 65%; Pf growth 96h: -4%; AMA1-RON2 inh: -4%; Pf growth 48h: 3.7µM*

Results for COc1ccc2nc3oc(C(=O)N4CCN(c5cc(C)ccc5C)CC4)cc3cc2c1 ?
AmpC detergent: -2%

What do the screens show for `CCOc1ccc(/C=N/NC(=O)C(OC)c2ccccc2)cc1` (stereo unspecified)?
HCV inhibitor: 11%; AmpC detergent: 1%; AmpC inh no detg: -17%; Pf growth 96h: 9.3µM*; AMA1-RON2 inh: 31%; Pf growth 48h: inconclusive

Results for CCOC(=O)C1(Cc2ccc(Cl)cc2)CCN(C(C)Cc2ccc(O)c(OC)c2)CC1 (stereo unspecified) ?
HCV inhibitor: 10µM*; AmpC detergent: inconclusive; AmpC inh no detg: 59%; Pf growth 96h: inconclusive; AMA1-RON2 inh: -14%; Pf growth 48h: inconclusive

Results for CCCCOc1ccc(C(=O)OC2CC(C)N(C)CC2C)cc1 (stereo unspecified) ?
HCV inhibitor: 4.5µM*; AmpC detergent: inconclusive; AmpC inh no detg: 44%; AMA1-RON2 inh: -12%; Pf growth 48h: inconclusive

What do the screens show for `Cc1occc1-c1nnc(-c2cc([N+](=O)[O-])cc([N+](=O)[O-])c2)o1`?
HCV inhibitor: inconclusive; AmpC detergent: 7%; AmpC inh no detg: -42%; Pf growth 96h: 29%; AMA1-RON2 inh: -5%; Pf growth 48h: 10µM*

How did Cn1c(SCc2cccc(F)c2)nc2c([nH]c3ccccc32)c1=O do in these assays?
AmpC detergent: -9%

How did CCCN1CCN(C(=O)CCc2nnc3ccc(N4CCN(c5cccc(OC)c5)CC4)nn23)CC1 do in these assays?
HCV inhibitor: 1%; AmpC detergent: inconclusive; AmpC inh no detg: 147%; Pf growth 96h: 30%; AMA1-RON2 inh: -2%; Pf growth 48h: 10µM*

What do the screens show for `Cc1cccc(NC(=O)c2cnc3sccn3c2=O)c1`?
HCV inhibitor: 16%; AmpC detergent: 4%; AmpC inh no detg: -22%; Pf growth 96h: 412%; AMA1-RON2 inh: 0%; Pf growth 48h: 160%

How did CC1CCCN(c2ccc(C(=O)NCC3CCCO3)cn2)C1 (stereo unspecified) do in these assays?
HCV inhibitor: inconclusive; AmpC detergent: -2%; AmpC inh no detg: 0.2µM*; Pf growth 96h: -5%; AMA1-RON2 inh: -1%; Pf growth 48h: 53%
